In PubChem BioAssay (Tox21) one finds Potency and outcome data, which are given here for nine compounds.

“And” between values parts separate entries of the source, which are not always exact repeats. Equal entries are not always repeated. Results filed as inconclusive are left out. Some compounds were tested as several samples or in several runs, with calls that do not always agree. The source made the active and inactive calls. Unless noted, calls come from the whole dose curve; as a rule, active = well fitted curve in the direction sought with a large enough effect in the repeat runs; inconclusive = weak or mixed curves; inactive = no such curve, though single readings can be large; an effect the other way counts as inactive or inconclusive.

Assay [1] in a line: qHTS assay to identify aromatase inhibitors - cell viability counter screen (AID 743084;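 note: cells stimulated with testosterone during compound exposure; nearly all actives have a fitted effect of over 55% in size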). (In general: In qHTS, concentration-response curves come from the screen itself.)
For assay [2], the target named is Aryl hydrocarbon receptor (Homo sapiens) (UniProt P35869). The assay is described as follows: qHTS assay to identify small molecule that activate the aryl hydrocarbon receptor (AhR) signaling pathway (AID 743085).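 Note: HG2L7.5c1 human HepG2 liver cells with stably integrated DRE-driven firefly reporter; series mostly up to about 70 µM; nearly all actives have a fitted effect of over 15% in size.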 In outline: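 A multiplexed format paired cell viability (CellTiter-Fluor fluorescence) with AhR-dependent luciferase output (ONE-Glo luminescence) in the same wells of HepG2 DRE-luc cells after 24 h compound exposure at 37C.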
Sequence of Aryl hydrocarbon receptor (Homo sapiens) (P35869 whole entry, looked up): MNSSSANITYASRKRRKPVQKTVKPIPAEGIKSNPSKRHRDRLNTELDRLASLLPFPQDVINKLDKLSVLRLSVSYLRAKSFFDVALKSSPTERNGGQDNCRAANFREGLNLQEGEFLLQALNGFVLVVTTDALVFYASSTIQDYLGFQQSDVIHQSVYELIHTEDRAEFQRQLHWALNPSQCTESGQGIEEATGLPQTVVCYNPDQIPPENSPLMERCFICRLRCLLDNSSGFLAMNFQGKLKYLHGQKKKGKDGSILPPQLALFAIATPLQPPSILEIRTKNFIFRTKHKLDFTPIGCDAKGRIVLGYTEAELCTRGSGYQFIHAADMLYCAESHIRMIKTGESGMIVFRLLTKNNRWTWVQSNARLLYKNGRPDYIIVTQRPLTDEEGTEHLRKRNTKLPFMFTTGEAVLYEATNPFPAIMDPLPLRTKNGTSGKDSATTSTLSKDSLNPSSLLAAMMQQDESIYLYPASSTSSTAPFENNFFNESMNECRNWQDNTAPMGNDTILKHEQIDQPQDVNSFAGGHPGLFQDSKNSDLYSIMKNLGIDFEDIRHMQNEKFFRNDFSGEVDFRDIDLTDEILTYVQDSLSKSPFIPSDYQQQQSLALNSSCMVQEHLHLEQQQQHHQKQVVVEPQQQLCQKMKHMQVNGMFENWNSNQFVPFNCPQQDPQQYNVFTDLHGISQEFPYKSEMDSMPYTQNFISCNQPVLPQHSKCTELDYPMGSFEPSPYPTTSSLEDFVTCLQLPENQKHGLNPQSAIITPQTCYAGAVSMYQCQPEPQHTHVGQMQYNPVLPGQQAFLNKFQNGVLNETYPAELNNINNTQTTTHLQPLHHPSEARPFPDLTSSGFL

The target in assay [3] is Peroxisome proliferator-activated receptor gamma (Homo sapiens) (UniProt P37231). The assay is described as follows: qHTS assay to identify small molecule agonists of the peroxisome proliferator-activated receptor gamma (PPARg) signaling pathway (AID 743094; active = well fitted activation curve with a large enough effect in the signal ratio in the repeat runs, not every such curve was filed as active; the % refers to the signal ratio). In outline: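 HEK293H PPARg-bla cells, 5 h settle at 37C/5% CO2; compound (DMSO) 17 h, 37C; B/G FRET substrate 1 h RT; fluorescence intensity read-out. qHTS format.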
Sequence of Peroxisome proliferator-activated receptor gamma (Homo sapiens) (P37231 whole entry, looked up): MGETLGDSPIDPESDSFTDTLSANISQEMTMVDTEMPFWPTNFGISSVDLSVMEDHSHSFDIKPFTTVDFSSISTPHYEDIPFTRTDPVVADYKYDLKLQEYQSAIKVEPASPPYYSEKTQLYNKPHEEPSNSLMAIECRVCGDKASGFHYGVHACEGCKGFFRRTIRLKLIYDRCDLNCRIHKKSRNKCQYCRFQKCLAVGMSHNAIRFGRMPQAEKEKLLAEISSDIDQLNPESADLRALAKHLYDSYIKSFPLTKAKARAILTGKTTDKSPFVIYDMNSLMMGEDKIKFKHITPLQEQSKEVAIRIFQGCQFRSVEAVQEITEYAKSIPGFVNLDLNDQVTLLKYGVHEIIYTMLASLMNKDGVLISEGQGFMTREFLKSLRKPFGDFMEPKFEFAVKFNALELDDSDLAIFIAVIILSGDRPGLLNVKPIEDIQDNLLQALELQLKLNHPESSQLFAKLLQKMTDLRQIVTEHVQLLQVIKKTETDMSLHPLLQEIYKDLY

The target is the same in assay [4]. The assay is described as follows: qHTS assay to identify small molecule antagonists of the peroxisome proliferator-activated receptor gamma (PPARg) signaling pathway (AID 743191; calls by dose curve; note: series mostly up to about 63 µM; nearly all actives have a fitted effect of over 30% in size). The essentials: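 GeneBLAzer PPARg UAS-bla HEK293H cells, 5 h post-plating, exposed to compounds 17 h at 37C. LiveBLAzer B/G FRET substrate added for 1 h at room temperature; beta-lactamase reporter read by fluorescence intensity.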

The nature of assay [5]: qHTS assay for small molecule agonists of the antioxidant response element (ARE) signaling pathway - cell viability counter screen (AID 743203; calls by dose curve; note: nearly all actives have a fitted effect of over 55% in size). The essentials:
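Luminescence read-out (CellTiter-Glo, 30 min at room temperature) measured cell viability in the same wells as the ARE beta-lactamase reporter. HepG2 ARE-bla cells were treated with compounds for 16 hrs at 37C/5% CO2.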

Assay [6] in a line: qHTS assay for small molecule activators of the heat shock response signaling pathway - cell viability counter screen (AID 743209). Note: nearly all actives have a fitted effect of over 50% in size. The essentials:
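HSE-bla HeLa; 1500 cells/well; overnight 37 C, 5% CO2; compound 5 h 37 C; LiveBLAzer B/G substrate 2.5 h RT; CellTiter-Glo 30 min RT; luminescence.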

The nature of assay [7]: qHTS assay for small molecule activators of the heat shock response signaling pathway (AID 743210; active = well fitted activation curve with a large enough effect in the signal ratio in the repeat runs, with a control signal flat, not every such curve was filed as active; the % refers to the signal ratio;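 note: HeLa cells with beta-lactamase reporter driven by heat shock elements; series mostly up to about 63 µM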). In outline: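 Following overnight attachment, HSE-bla HeLa cells received test compounds for 5 h at 37 C; beta-lactamase activity was then detected via FRET substrate fluorescence.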
Assay [8] is described as follows: qHTS assay to identify small molecule agonists of the peroxisome proliferator-activated receptor delta (PPARd) signaling pathway - cell viability counter screen (AID 743211). Note: nearly all actives have a fitted effect of over 55% in size. Note: potency is the fitted concentration of half-maximal effect. The essentials:
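Tox21 library compounds, delivered in DMSO, were incubated 17 h with PPARd-bla HEK293H cells; cytotoxicity was taken from CellTiter-Glo luminescence read 30 min after reagent addition.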

A short description of assay [9]: qHTS assay to identify small molecule antagonists of the peroxisome proliferator-activated receptor delta (PPARd) signaling pathway - cell viability counter screen (AID 743213). Note: nearly all actives have a fitted effect of over 50% in size. Note: potency is the fitted concentration of half-maximal effect. In outline:
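HEK293H cells with the PPARd UAS-bla reporter, co-treated 17 h at 37 C with compounds and L165041 (300 nM final), were lysed with CellTiter-Glo. Luminescence indicated viable cell content.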

The nature of assay [10]: qHTS assay to identify small molecule agonists of the farnesoid-X-receptor (FXR) signaling pathway - cell viability counter screen (AID 743218). Note: nearly all actives have a fitted effect of over 45% in size. Note: potency is the fitted concentration of half-maximal effect. The essentials: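 Luminescence from CellTiter-Glo, read after 30 min at RT, reports viability of GeneBLAzer FXR-UAS-bla HEK 293T cells treated 16 h with compounds in the wells used for the beta-lactamase reporter.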
A short description of assay [11]: qHTS assay to identify small molecule antagonists of the farnesoid-X-receptor (FXR) signaling pathway - cell viability counter screen (AID 743221; active = well fitted cell-killing curve with a large enough effect in the repeat runs, not every such curve was filed as active; note: nearly all actives have a fitted effect of over 50% in size). The essentials:
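Cytotoxicity is taken from ATP luminescence (CellTiter-Glo, 30 min, room temperature) in FXR-bla HEK 293T cells previously incubated 16 h at 37 C with compound and chenodeoxycholic acid at 50 uM final.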

Assay [12] addresses Vitamin D3 receptor (Homo sapiens) (UniProt P11473). In words: qHTS assay to identify small molecule agonists of the vitamin D receptor (VDR) signaling pathway (AID 743222; calls by dose curve). The essentials:
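Beta-lactamase reporter readout (LiveBLAzer B/G FRET, 2 h RT) in VDR-bla cells after 16 h compound treatment at 37C, 5% CO2; cells pre-incubated 4 h before pin transfer of DMSO solutions.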

Assay [13] shares this target. The assay is described as follows: qHTS assay to identify small molecule antagonists of the vitamin D receptor (VDR) signaling pathway (AID 743223; active = well fitted inhibition curve with a large enough effect in the signal ratio in the repeat runs, not every such curve was filed as active; the % refers to the signal ratio). In outline:
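Quantitative HTS in VDR-bla reporter cells stimulated with 1alpha,25-dihydroxyvitamin D3, 3 nM final. Compound exposure 16 h, 37C, 5% CO2. Read-out: beta-lactamase FRET substrate fluorescence, 2 h RT.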

The nature of assay [14]: qHTS assay to identify small molecule that activate the aryl hydrocarbon receptor (AhR) signaling pathway - cell viability counter screen (AID 743086).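 Note: HepG2 liver cells carrying the AhR DRE luciferase reporter; series mostly up to about 70 µM; nearly all actives have a fitted effect of over 45% in size.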 In outline:
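HepG2-AhR-luc (HG2L7.5c1) cells, 4000/well, treated 24 h at 37 C with compound; viability measured as CellTiter-Fluor fluorescence after 30 min in the same wells as the luciferase read.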

The nature of assay [15]: qHTS assay for small molecule agonists of the antioxidant response element (ARE) signaling pathway (AID 743202; active = well fitted activation curve with a large enough effect in the signal ratio in the repeat runs, not every such curve was filed as active; the % refers to the signal ratio; note: potency is the fitted concentration of half-maximal effect). In outline:
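HepG2 ARE-bla cells; 16 h treatment at 37 C; FRET-based beta-lactamase fluorescence read after 2 h substrate incubation at room temperature.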

Assay [16] concerns the target Peroxisome proliferator-activated receptor delta (Homo sapiens) (UniProt Q03181). The assay is described as follows: qHTS assay to identify small molecule agonists of the peroxisome proliferator-activated receptor delta (PPARd) signaling pathway (AID 743212; calls by dose curve). In outline: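 Tox21 library screened in GeneBLAzer PPARd UAS-bla HEK293H cells. After compound treatment at 37 C, a FRET-based beta-lactamase substrate was applied for 2 h and fluorescence recorded.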

Assay [17] has the same target. The assay is described as follows: qHTS assay to identify small molecule antagonists of the peroxisome proliferator-activated receptor delta (PPARd) signaling pathway (AID 743215; active = well fitted inhibition curve with a large enough effect in the signal ratio in the repeat runs, not every such curve was filed as active; the % refers to the signal ratio;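 note: cells stimulated with agonist L165041 at 300 nM final during compound exposure; series mostly up to about 62 µM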). In outline:
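HEK293H GeneBLAzer PPARd UAS-bla reporter cells; cpd + L165041 300 nM final, 17 h 37 C; LiveBLAzer B/G FRET substrate 2 h RT; fluorescence intensity read-out. Antagonist mode.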

Assay [18] is described as follows: qHTS assay to identify small molecule antagonists of the peroxisome proliferator-activated receptor gamma (PPARg) signaling pathway - cell viability counter screen (AID 743194). Note: nearly all actives have a fitted effect of over 55% in size. Particulars: Potency: co-treated with 50 nM rosiglitazone unless noted. The essentials:
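Cytotoxicity counter screen in PPARg-bla HEK293H cells, same wells as reporter assay. Compounds plus 50 nM rosiglitazone (final) for 17 h at 37 C, then viability read by CellTiter-Glo luminescence.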

Sequence of Peroxisome proliferator-activated receptor delta (Homo sapiens) (Q03181 whole entry, looked up): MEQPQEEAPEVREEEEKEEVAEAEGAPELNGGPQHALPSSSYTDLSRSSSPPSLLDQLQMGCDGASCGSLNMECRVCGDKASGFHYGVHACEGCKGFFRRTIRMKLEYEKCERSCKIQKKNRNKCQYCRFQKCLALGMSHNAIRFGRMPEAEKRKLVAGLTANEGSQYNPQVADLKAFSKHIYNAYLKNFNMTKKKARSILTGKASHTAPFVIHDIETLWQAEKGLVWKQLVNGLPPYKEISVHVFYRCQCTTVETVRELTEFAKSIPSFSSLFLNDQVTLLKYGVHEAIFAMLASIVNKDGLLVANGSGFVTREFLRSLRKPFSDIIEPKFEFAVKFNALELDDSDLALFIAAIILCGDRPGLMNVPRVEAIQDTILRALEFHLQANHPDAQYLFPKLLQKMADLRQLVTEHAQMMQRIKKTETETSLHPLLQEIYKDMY
Sequence of Vitamin D3 receptor (Homo sapiens) (P11473 whole entry, looked up): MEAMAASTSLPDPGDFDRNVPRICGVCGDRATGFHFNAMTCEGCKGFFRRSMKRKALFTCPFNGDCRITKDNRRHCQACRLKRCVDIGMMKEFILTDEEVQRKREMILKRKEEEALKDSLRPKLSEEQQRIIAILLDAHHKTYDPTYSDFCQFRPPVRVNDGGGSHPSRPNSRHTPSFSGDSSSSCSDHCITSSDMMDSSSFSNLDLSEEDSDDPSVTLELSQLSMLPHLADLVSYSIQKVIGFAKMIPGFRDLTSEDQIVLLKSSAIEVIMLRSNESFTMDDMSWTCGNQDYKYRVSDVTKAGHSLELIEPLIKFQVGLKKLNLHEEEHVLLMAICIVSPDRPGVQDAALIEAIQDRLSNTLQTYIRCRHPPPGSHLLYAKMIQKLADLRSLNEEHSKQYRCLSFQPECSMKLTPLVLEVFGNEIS

`CCn1cc[n+](C)c1C`: the Potency result in assay [1], in [2], in assay [4], in assay [5], in assay [6] and in assay [8] was “inactive” throughout. Moreover, the Potency result in assay [9], in [10], in assay [11] and in assay [13] was “inactive” in each case. Also, the call in [3], in [7] and in assay [12] was inactive.
For `O=C(O)C(Cl)(Cl)Cl`, the Potency entry in assay [1], in [14], in [4], in [15], in [5] and in [6] was “inactive” in each case. Also, the Potency entry in assay [8], in assay [9], in assay [10], in assay [11] and in [13] was “inactive” throughout. For the same compound, the result in assay [3], in assay [7], in [16], in assay [17] and in assay [12] was inactive.
As for `O=C(O)c1ccccc1O`, the Potency entry in [15], in [5], in assay [6], in [8], in [9] and in assay [10] was “inactive” in each case. Also, the Potency entry in [11] is “inactive”.
Regarding `CC[N+](CC)(CC)CC`, the Potency result in [1], in [2], in assay [18], in assay [15], in assay [5] and in [6] was “inactive” in each case. Further, the Potency result in assay [8], in assay [9], in [10], in assay [11] and in [13] was “inactive” throughout. The result in assay [7] and in assay [12] was inactive.
Consider `Cc1cc(-c2ccc(N)c(C)c2)ccc1N`, for which the Potency result in [1], in assay [4], in assay [5], in [6], in assay [8] and in [9] was “inactive” throughout. Also, the Potency result in assay [10], in assay [11] and in [13] was “inactive” throughout. Besides, the compound was classed as inactive in assay [3], in assay [7] and in assay [12]. In assay [15], the Potency is 8.73 µM (active).
Turning to `CCCCCCCCCCCCOS(=O)(=O)O`, the Potency result in assay [1], in assay [18], in [15], in assay [5], in assay [6] and in assay [11] was “inactive” throughout. Moreover, the Potency in assay [8] was 38.9 µM (active) and inactive; in assay [9] it was 38.9 µM (active) and inactive; in assay [10], 49 µM (active) and 24.5 µM (active) and inactive.
Consider `CCCC[N+]1(C)CCCCC1`, for which the Potency result in assay [1], in assay [2], in assay [18], in [15], in [5] and in [6] was “inactive” in each case. Further, the Potency entry in [8], in assay [9], in [10], in assay [11] and in [13] was “inactive” in each case. The result in assay [12] was inactive.
On to `O=C(O)COc1ccc(Cl)cc1Cl`, for which the Potency result in assay [15], in assay [5], in assay [6], in assay [8], in [9] and in assay [10] was “inactive” each time. The Potency entry in assay [11] and in assay [13] was “inactive” throughout. The call in [16], in assay [17] and in assay [12] was inactive.
`CCCCCCCCCCCC(=O)O`: the Potency entry in [1], in assay [14], in assay [15], in [5], in assay [6] and in assay [8] was “inactive” each time. The Potency entry in assay [9], in assay [10] and in assay [11] was “inactive” each time.
